High-throughput results as filed in PubChem BioAssay.
KCNQ2 pot = potentiators of rat KCNQ2 potassium channel; CHO-K1 KCNQ2, FluxOR thallium flux fluorescence; hits give high values; B-score at 10 µM; hit rate 0.54% among 310,000; AID 2239;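 active = fluorescence ratio B-score at least 3 SD of library B-scores, with initial fluorescence B-score within 3 of them, cut at about 5.3 in these data; same plate scores as AID 2156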;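 also: B-score of peak minus minimum over baseline fluorescence ratio after K+ and Tl+ stimulus; positive B-score means potentiation of KCNQ2 with more thallium influx and brighter signal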
KCNQ2 inh = blocks the rat KCNQ2 potassium channel. hit rate 1.1% among 310,000. CHO-K1 KCNQ2, FluxOR thallium flux, 20 min; hits give low values. B-score at 10 µM;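 active = fluorescence ratio B-score at most minus 3 library SDs, with starting brightness B-score within 2 library SDs, cut at about -5.5 in these data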
KCNQ2 inh conf = confirmation of rat KCNQ2 potassium channel inhibitors. hit rate 57% among 1,000. KCNQ2-expressing cells, thallium flux, inhibition; hits give low values. activity change, negative = inhibition, % at 10 µM. shares compounds with KCNQ2 inh. AID 493025;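 also: 0% = vehicle wells and values are ratio percent relative to vehicle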
KCNQ1 spec = human KCNQ1 activity in KCNQ2 inhibitor specificity screen. AID 493026. activity change, negative = inhibition, % at 10 µM. shares compounds with KCNQ2 inh. KCNQ1-expressing cells, FluxOR thallium flux fluorescence; hits give low values. hit rate 15% among 1,000;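 active = activity change at least 3 SD of negative controls below their mean in both duplicate wells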;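 also: CHO cells stably transfected with KCNQ1 and depolarized by potassium stimulus; peak minus minimum fluorescence over baseline after thallium addition; 0% = vehicle negative control and -100% = blank without thallium stimulus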
Target sequence (P51787 whole entry, looked up): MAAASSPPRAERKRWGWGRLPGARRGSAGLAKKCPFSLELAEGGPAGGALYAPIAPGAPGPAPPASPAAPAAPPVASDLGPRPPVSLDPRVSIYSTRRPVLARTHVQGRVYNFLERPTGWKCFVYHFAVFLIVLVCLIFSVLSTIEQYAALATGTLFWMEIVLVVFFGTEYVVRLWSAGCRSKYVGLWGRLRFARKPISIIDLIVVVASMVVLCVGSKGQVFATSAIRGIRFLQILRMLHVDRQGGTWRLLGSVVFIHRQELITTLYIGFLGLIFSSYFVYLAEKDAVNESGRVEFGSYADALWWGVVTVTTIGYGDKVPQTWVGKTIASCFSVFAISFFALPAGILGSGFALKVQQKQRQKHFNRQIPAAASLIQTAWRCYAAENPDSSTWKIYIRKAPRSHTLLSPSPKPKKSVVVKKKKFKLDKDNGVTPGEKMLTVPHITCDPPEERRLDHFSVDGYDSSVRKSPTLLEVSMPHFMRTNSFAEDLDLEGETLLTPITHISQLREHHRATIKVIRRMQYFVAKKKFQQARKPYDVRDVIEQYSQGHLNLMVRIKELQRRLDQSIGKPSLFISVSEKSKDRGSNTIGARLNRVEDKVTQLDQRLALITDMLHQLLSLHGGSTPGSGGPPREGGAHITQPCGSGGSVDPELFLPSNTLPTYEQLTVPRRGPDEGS
CHO Tl ctr = KCNQ2 inhibitor counter-screen hit in parental CHO cells; shares compounds with KCNQ2 inh; thallium flux counter-screen; hits give low values; activity change, % at 10 µM; hit rate 14% among 1,000; AID 493029;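 also: 0% = vehicle negative controls with stimulus buffer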
KCNQ2 patch conf = confirmation of rat KCNQ2 potassium channel inhibitors. shares compounds with KCNQ2 inh. KCNQ2-expressing cells, automated patch clamp current. calls only at 10 µM. hit rate 49% among 550. AID 588531
Numbers without * were called inactive; i = inactive; · = not tested or not shown; + = active, no number. Hits are enriched below; roughly 1.6% of the tested compounds scored in any of these assays. Unless noted, no rule for the calls is given here.

SMILES | KCNQ2 pot | KCNQ2 inh | KCNQ2 inh conf | KCNQ1 spec | CHO Tl ctr | others
CCOc1ccc(C(C)NC(=S)NC2CCCCC2)cc1OCC (configuration not stated) | 2.3 | i | · | · | ·
N#C/C(=C\c1ccccc1[N+](=O)[O-])C(=O)NC1CCCCC1 | -6.9 | -6.9* | -34%* | i | i | KCNQ2 patch conf=+
NC(=NCCc1c[nH]c2ccccc12)NS(=O)(=O)c1ccc(F)cc1 | 0.95 | i | · | · | ·
CC1(O)c2ccccc2C(=O)N1Cc1ccccc1 (configuration not stated) | 0.05 | i | · | · | ·
O=C(CSc1nnc(-c2ccco2)n1Cc1ccccc1)OC1CCCCC1 | -9.4 | -9.4* | -34%* | i | i | KCNQ2 patch conf=+
Fc1ccc(-c2csc(N3CCC(c4ccccc4)C3)n2)cc1 (configuration not stated) | -9.5 | -9.5* | i | i | i
Cc1ccccc1NC(=O)c1c(-c2ccccc2)noc1C | -9.5 | -9.5* | i | i | i
O=C(CO/N=C/c1ccccc1OC(F)F)N1CCc2ccccc21 | · | i | · | · | ·
COC(=O)c1cn(C(=O)c2cc(C)cc(C)c2)c2ccccc12 | 1.2 | i | · | · | ·
COc1cc(OC)cc(C(=O)NC(C)CNc2ccc(Cl)cc2[N+](=O)[O-])c1 (configuration not stated) | · | i | · | · | ·
O=C(Nc1ccc(N2CCOCC2)cc1)Nc1ccc(Cl)c(Cl)c1 | -6.6 | -6.6* | -28%* | i | i | KCNQ2 patch conf=i
Cc1cc(C(=O)CSc2ccc(F)cc2)cc(C)c1O | 0.04 | i | · | · | ·
OC1CCN(c2c3c(nc4cc(-c5cccc(F)c5)nn24)CCCC3)CC1 | · | i | · | · | ·
Cc1nc2cc(Nc3ccncc3)ccc2s1 | · | i | · | · | ·
Cc1cc(C)c(NC(=O)/C(=C/c2ccccc2)c2ccccc2)c(C)c1 | -7.5 | -7.5* | i | i | i
CCN(CC)CCN1C(=O)c2oc3ccccc3c(=O)c2C1c1cccc(Br)c1 (configuration not stated) | 1.2 | i | · | · | ·
O=C(OCC(=O)N1N=C(c2ccc(Cl)cc2)CC1c1ccco1)c1ccccc1O (configuration not stated) | · | i | · | · | ·
CCCNS(=O)(=O)c1cccc(C(=O)NC2CCCc3ccccc32)c1 (configuration not stated) | · | i | · | · | ·
COc1ccc(CCNC(=O)C2Cc3ccccc3C(=O)O2)cc1 (configuration not stated) | · | i | · | · | ·
COc1ccc(CCNCC(O)Cn2c3ccccc3c3ccccc32)cc1OC (configuration not stated) | -7 | -7* | -24%* | i | i | KCNQ2 patch conf=i
C/C=C/c1ccc(OCCOc2cc(C=O)ccc2OC)c(OC)c1 | 0.03 | i | · | · | ·
Cc1ccc(-c2cc(C(=O)NCCCN3CCOCC3)c3ccccc3n2)cc1 | 0.19 | i | · | · | ·
O=C(N/N=C/c1ccccn1)c1cc(-c2ccc(Br)cc2)nc2ccccc12 | 4.8 | i | · | · | ·
CCn1c(COc2cccc3ccccc23)nnc1SCC(=O)OC1CCCCC1 | -8.6 | -8.6* | i | i | i
O=C(CSc1nc2ccccc2c(=O)n1NC(=O)c1ccccc1)c1ccccc1 | -12 | -12* | -16%* | i | i | KCNQ2 patch conf=+
SMILES | KCNQ2 pot | KCNQ2 inh | KCNQ2 inh conf | KCNQ1 spec | CHO Tl ctr | others
C=CCn1c(=O)c(C(=O)NC(C)c2ccccc2)c(O)c2ccccc21 (configuration not stated) | -8.2 | -8.2* | -30%* | i | i | KCNQ2 patch conf=i
c1csc(-c2noc(CN3CCc4sccc4C3)n2)c1 | · | i | · | · | ·
Cc1nn(C(C)C(=O)NCCCN2CCCCCC2)c(=O)c2c1sc1ccccc12 (configuration not stated) | · | i | · | · | ·
CSc1c(CC(=O)Nc2ccccc2)n(C)c2ccccc12 | · | i | · | · | ·
Cn1cccc1/C=C1\CC(C(C)(C)C)C/C(=C\c2cccn2C)C1=O (configuration not stated) | -11 | -11* | -72%* | -74%* | -68%* | KCNQ2 patch conf=i
Cc1ccc2nc(SCc3nnc(-c4ccccc4Br)o3)[nH]c2c1 | · | i | · | · | ·
COc1ccccc1CNC(=O)C1CCN(Cc2nc(-c3cccc(Cl)c3)oc2C)CC1 | -7.8 | -7.8* | i | i | i
Cc1nc2ccccn2c1C(=O)NN=C1C2CC3CC(C2)CC1C3 | · | i | · | · | ·
Nc1nc(-c2ccccc2)nn1S(=O)(=O)c1ccccc1 | · | i | · | · | ·
COC(=O)c1ccc2c(=O)n(CCCCCC(=O)N3CCN(c4ccccc4)CC3)c(=O)[nH]c2c1 | 0.02 | i | · | · | ·
CCOC(=O)N1CCC(NC(=O)c2cccc3c2C(=O)N(Cc2cccnc2)C3)CC1 | · | i | · | · | ·
CC(=O)NCc1ccc(S(=O)(=O)N2CCCN(C)CC2)cc1 | 1.2 | i | · | · | ·
CCc1nc(Nc2ccc3c(c2)OCCO3)c2oc3ccccc3c2n1 | · | i | · | · | ·
CCOC(=O)N1CCc2c(sc3c2c(=O)n(Cc2ccccc2)c(=O)n3Cc2ccccc2F)C1 | -12 | -12* | i | i | i
c1ccc2c(NCC3CCCO3)nc(N3CCCCC3)nc2c1 (configuration not stated) | 0.09 | i | · | · | ·
COc1cccc(/C=N/NC(=O)CSc2nnc(C)n2-c2ccccc2)c1O | · | i | · | · | ·
O=[N+]([O-])c1cccc(/C=N\N2CCN(Cc3ccccc3Cl)CC2)c1 | -7.3 | -7.3* | i | i | i
O=C1CC(C(=O)N2CCc3ccccc32)CN1c1ccccc1 (configuration not stated) | 0.29 | i | · | · | ·
Cc1cc(C)c2nc(SC3CCOC3=O)cc(C)c2c1 (configuration not stated) | 0.27 | i | · | · | ·
CSCCC(NS(=O)(=O)c1ccc(Cl)cc1)C(=O)OCc1c(Cl)cccc1Cl (configuration not stated) | · | i | · | · | ·
COc1ccccc1/C=C/C(=O)OCC(=O)Nc1ccccc1Sc1ccccc1 | -6.8 | -6.8* | -30%* | i | i | KCNQ2 patch conf=i
O=C(NNC(=O)c1ccccc1Cl)c1ccccc1Cl | 0.96 | i | · | · | ·
O=S(=O)(c1ccc(Br)s1)N1CCC(Cc2ccccc2)CC1 | -9.3 | -9.3* | i | i | i
Cc1ccc(N2CC(C(=O)Nc3ccc(C)c(S(=O)(=O)N(C)C)c3)CC2=O)cc1 (configuration not stated) | 0.74 | i | · | · | ·
COc1cccc(NC(=O)CCC(=O)N2CC(C)Oc3ccc(C)cc32)c1 (configuration not stated) | · | i | · | · | ·
Cc1c(NC(=O)C(C)Sc2nc3ccccc3c(=O)n2CCO)c(=O)n(-c2ccccc2)n1C (configuration not stated) | 0.4 | i | · | · | ·
Cc1ccccc1CSc1nnc(-c2cccs2)n1Cc1ccco1 | -9.9 | -9.9* | i | i | i
COc1cccc(/C=N/NC(=O)c2c(-c3ccccc3)noc2C)c1O | · | i | · | · | ·
